{"source": "PubChem BioAssay AID504333", "about": "(National Center for Advancing Translational Sciences (NCATS), 2011)", "note": "Among all 360,000 compounds or so, about 16,000 (4.4%) were called active. Another 9% or so got no clear call; they are omitted. This is one part of a sample in which actives are shown more often than they occur. Calls follow the shape of the dose curve; as a rule, active = well fitted inhibition curve with a large enough effect; inconclusive = small, poorly fitted or top-dose-only effect; inactive = no such curve, though single readings can be large or run the other way.", "data": [{"molecular_target": "Bromodomain adjacent to zinc finger domain protein 2B (Homo sapiens) (UniProt Q9UIF8)", "sequence (Q9UIF8 whole entry, looked up, the tested form may be a part)": "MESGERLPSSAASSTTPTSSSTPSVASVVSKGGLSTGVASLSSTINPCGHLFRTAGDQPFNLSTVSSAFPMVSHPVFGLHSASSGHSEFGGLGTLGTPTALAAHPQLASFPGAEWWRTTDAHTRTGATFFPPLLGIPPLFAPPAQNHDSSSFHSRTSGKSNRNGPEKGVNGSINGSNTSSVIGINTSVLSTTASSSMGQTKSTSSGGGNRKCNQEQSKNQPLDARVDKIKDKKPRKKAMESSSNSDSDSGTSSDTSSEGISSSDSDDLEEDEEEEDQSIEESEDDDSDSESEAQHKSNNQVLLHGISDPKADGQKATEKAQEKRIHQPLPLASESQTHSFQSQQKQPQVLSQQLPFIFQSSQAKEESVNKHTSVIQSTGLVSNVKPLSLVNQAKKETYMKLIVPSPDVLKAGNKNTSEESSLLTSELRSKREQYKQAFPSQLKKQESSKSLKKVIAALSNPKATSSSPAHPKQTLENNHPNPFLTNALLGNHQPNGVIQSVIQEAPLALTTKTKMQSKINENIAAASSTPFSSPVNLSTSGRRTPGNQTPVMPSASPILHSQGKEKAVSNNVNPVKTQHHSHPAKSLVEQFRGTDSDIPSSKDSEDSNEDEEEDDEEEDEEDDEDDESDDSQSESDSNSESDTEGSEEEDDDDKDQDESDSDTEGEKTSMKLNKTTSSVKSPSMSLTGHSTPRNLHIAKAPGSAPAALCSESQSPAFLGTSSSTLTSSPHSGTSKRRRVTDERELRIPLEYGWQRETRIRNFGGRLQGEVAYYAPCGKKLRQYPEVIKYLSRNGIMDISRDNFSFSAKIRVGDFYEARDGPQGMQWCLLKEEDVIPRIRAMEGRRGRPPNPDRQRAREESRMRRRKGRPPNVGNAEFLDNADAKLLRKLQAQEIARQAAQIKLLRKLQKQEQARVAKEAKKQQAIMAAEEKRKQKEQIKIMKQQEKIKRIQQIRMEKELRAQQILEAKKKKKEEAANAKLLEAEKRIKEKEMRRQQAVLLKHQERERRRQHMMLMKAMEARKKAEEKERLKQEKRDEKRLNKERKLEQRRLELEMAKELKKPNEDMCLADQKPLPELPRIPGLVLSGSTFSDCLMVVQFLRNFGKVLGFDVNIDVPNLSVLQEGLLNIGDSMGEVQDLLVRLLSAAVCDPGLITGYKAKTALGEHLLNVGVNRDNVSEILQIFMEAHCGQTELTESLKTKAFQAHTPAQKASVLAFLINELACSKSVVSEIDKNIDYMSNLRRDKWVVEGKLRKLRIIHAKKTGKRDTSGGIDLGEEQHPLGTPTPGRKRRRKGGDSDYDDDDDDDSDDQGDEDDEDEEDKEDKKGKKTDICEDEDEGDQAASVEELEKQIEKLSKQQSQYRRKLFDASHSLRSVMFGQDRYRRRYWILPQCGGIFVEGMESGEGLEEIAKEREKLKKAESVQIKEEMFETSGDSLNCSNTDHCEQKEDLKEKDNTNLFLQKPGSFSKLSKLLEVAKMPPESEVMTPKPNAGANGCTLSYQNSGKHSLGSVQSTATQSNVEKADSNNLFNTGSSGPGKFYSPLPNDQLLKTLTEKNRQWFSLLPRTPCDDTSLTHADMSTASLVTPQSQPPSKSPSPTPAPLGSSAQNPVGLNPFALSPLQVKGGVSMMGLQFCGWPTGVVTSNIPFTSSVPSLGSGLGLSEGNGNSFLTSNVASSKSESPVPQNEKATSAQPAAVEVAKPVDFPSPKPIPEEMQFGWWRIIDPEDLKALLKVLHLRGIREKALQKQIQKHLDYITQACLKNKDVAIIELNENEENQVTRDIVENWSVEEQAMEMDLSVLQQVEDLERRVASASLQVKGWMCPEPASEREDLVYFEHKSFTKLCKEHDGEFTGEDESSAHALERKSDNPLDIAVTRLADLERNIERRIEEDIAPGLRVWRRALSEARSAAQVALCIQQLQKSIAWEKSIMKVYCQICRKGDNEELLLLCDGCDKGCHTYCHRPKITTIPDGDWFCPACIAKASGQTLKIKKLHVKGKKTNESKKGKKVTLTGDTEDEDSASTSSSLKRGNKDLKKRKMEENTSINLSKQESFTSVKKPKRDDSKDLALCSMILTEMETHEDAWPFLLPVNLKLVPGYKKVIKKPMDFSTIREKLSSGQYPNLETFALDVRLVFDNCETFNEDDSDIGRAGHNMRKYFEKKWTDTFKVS", "assay": "qHTS Assay for Inhibitors of BAZ2B; also: nearly all actives have a fitted effect of over 60% in size; also: potency is read from the fitted curve at half-maximal effect; as to activity change, negative = inhibition: % is scaled to controls: 0 for no effect and ±100 for the full control effect", "settings": "AlphaScreen BAZ2B-H3K14Ac peptide displacement; series mostly up to 114 µM; activity change, negative = inhibition: at the top concentration", "how_it_was_run": "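Inhibition is scored as reduced AlphaScreen emission. The BAZ2B/b-H3(5-23)K14Ac complex (50 nM each) in PBS pH 7.4, 0.01% Tween-20 meets compound (up to 110 uM) for 30 min at RT before bead addition.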", "values": [{"compound": "Fc1ccccc1OCCCCn1cncn1", "activity change, negative = inhibition": "0.584% (inactive)"}, {"compound": "CN(C)c1nc(-c2cccnc2)nc(-c2ccc(Cl)cc2)c1C#N", "activity change, negative = inhibition": "-4.97% (inactive)"}, {"compound": "Cc1ccc(Cl)cc1NC(=O)CCS(=O)(=O)c1ccc(Br)s1", "activity change, negative = inhibition": "-11.7% (inactive)"}, {"compound": "COc1ccc(CCNC(=O)C(=O)NCC2OCCN2S(=O)(=O)c2ccc(F)cc2)cc1OC", "note": "(stereo not drawn)", "activity change, negative = inhibition": "-2.74% (inactive)"}, {"compound": "COc1ccc(CCNC(=O)c2ccc(-n3c(C)cc4c3CCCC4)cc2)cc1OC", "activity change, negative = inhibition": "-8.94% (inactive)"}, {"compound": "CCOc1ccc(Nc2nc(Cl)nc(N3CCN(c4ccc(OC)cc4)CC3)n2)cc1", "Potency": "8.91 µM (active)"}, {"compound": "CCOc1ccc(/C=N/NC(=O)CSc2ccccn2)cc1O", "activity change, negative = inhibition": "-16.7% (inactive)"}, {"compound": "Cc1c(Cl)cccc1NC(=O)C1CCCN(c2ncnc3onc(C)c23)C1", "note": "(stereo not drawn)", "activity change, negative = inhibition": "8.64% [at 57.1 µM] (inactive)"}, {"compound": "COC(=O)c1ccc(NC(=O)CCc2c(C)nc3c(c(C)nn3-c3ccc(C)cc3)c2C)cc1", "activity change, negative = inhibition": "-0.711% (inactive)"}, {"compound": "CCc1ccc(CNC(=O)C2CCN(c3nn4cc(-c5ccc(F)cc5)nc4s3)CC2)cc1", "activity change, negative = inhibition": "2.3% (inactive)"}, {"compound": "O=C(COC(=O)c1cnc(Cl)c(Cl)c1)NCc1ccco1", "Potency": "50.1 µM (active)"}, {"compound": "Cc1ccccc1Nc1nc(N)nc(CN2CCN(c3ccccn3)CC2)n1", "Potency": "50.1 µM (active)"}, {"compound": "CCN1CCN(C(c2ccc(C)cc2)c2c(O)cc(C)n(Cc3ccco3)c2=O)CC1", "note": "(stereo not drawn)", "activity change, negative = inhibition": "-18.2% (inactive)"}, {"compound": "Cc1ccc(/C=N/NC(=O)C2=NNC(c3ccccc3)(c3ccccc3)C2)c(O)c1", "activity change, negative = inhibition": "-5.41% (inactive)"}, {"compound": "C=CCn1c2ccccc2c2nnc(SCc3[nH]c(=O)[nH]c3C(=O)CCCCC(=O)OCC)nc21", "Potency": "79.4 µM (active)"}, {"compound": "Cc1ccc(Oc2c(C(F)(F)F)oc3c(CN4CCCCC4)c(O)ccc3c2=O)cc1", "activity change, negative = inhibition": "-2.73% (inactive)"}, {"compound": "COc1ccc2oc(-c3ccc(C)c(NC(=O)c4sc5ccccc5c4Cl)c3)nc2c1", "activity change, negative = inhibition": "-16.3% (inactive)"}, {"compound": "CC(C)(C)NC(=O)CSc1nc(-c2ccc(F)cc2)cc(C(F)(F)F)n1", "activity change, negative = inhibition": "-4.35% (inactive)"}, {"compound": "Cc1ccc(OCc2n[nH]c(=S)n2-c2ccccc2)cc1", "activity change, negative = inhibition": "-27.8% (inactive)"}, {"compound": "N#Cc1c(-c2ccccc2)c(-c2ccccc2)n[nH]c1=O", "activity change, negative = inhibition": "-11.4% (inactive)"}, {"compound": "COc1cc(OC)cc(C(=O)NCCSCc2ccco2)c1", "activity change, negative = inhibition": "1.54% (inactive)"}, {"compound": "Cc1cccc(C(=O)Nc2nnc(S(=O)(=O)N3CCCCCC3)s2)c1", "activity change, negative = inhibition": "-1.37% (inactive)"}, {"compound": "CCOc1ccc(N(Cc2ccccc2)C(=O)c2nc(S(C)(=O)=O)ncc2Cl)cc1", "activity change, negative = inhibition": "-21.6% (inactive)"}, {"compound": "Cc1ccccc1NC(=O)CN1C(=O)N/C(=C\\c2cccn2-c2cccc(C(=O)O)c2)C1=O", "Potency": "20 µM (active)"}, {"compound": "CCOC(=O)c1ccc2c(c1)N(Cc1cccc(OC)c1)C(=O)c1ccccc1S2(=O)=O", "activity change, negative = inhibition": "4.73% (inactive)"}, {"compound": "COC(=O)c1ccc(/C=N/N2C(C)CCCC2C)cc1", "note": "(stereo not drawn)", "Potency": "56.2 µM (active)"}, {"compound": "Cc1nc2nc(SCC(=O)NC3CCC(C)CC3)nn2c(C)c1Cc1ccccc1Cl", "note": "(stereo not drawn)", "activity change, negative = inhibition": "-13.3% (inactive)"}, {"compound": "Nc1ccc(-c2sc(N)nc2-c2ccccc2)cc1", "Potency": "50.1 µM (active)"}, {"compound": "CC(=O)Nc1cccc(NC(=O)CSc2nccn2Cc2ccc(F)cc2)c1", "activity change, negative = inhibition": "-24.5% (inactive)"}, {"compound": "S=C(Nc1cccc(Cl)c1)Nc1ccc2c(c1)OCCO2", "activity change, negative = inhibition": "-27% (inactive)"}, {"compound": "CCc1nc2cccnc2n1-c1ccc(CC(=O)Nc2c(C)cccc2C)cc1", "activity change, negative = inhibition": "-2.4% (inactive)"}, {"compound": "Cc1cc(NS(=O)(=O)c2ccc3oc(=O)c4ncn(C)c4c3c2)ccc1Br", "activity change, negative = inhibition": "6.88% (inactive)"}, {"compound": "Cc1cccc(Cc2c(C)nc3nc(SCc4ccccc4Cl)nn3c2C)c1", "activity change, negative = inhibition": "10.9% (inactive)"}, {"compound": "CCCN(CCC)CCCNC(=O)Cn1ncc2c3ccccc3n(Cc3ccccc3)c2c1=O", "activity change, negative = inhibition": "-11.5% (inactive)"}, {"compound": "CCCCN1C(=O)c2[nH]nc(-c3ccccc3O)c2C1c1cccc(OCc2ccccc2)c1", "note": "(stereo not drawn)", "activity change, negative = inhibition": "-26.7% (inactive)"}, {"compound": "OC(CNCCc1ccc(Cl)cc1Cl)COc1ccccc1", "note": "(stereo not drawn)", "Potency": "70.8 µM (active)"}, {"compound": "CC(C)c1ccc(NC(=O)Cn2nnc(C(=O)NCCc3ccccc3)c2N)cc1", "activity change, negative = inhibition": "8.13% [at 57.1 µM] (inactive)"}, {"compound": "CC(=O)Nc1cccc(/C(C)=N/NC(=O)c2c(-c3ccccc3Cl)noc2C)c1", "activity change, negative = inhibition": "5.83% (inactive)"}, {"compound": "CC(=O)c1c(C)n(S(=O)(=O)c2ccc(Cl)cc2)c2ccc(NS(=O)(=O)c3ccc(Cl)cc3)cc12", "activity change, negative = inhibition": "-19.7% (inactive)"}, {"compound": "CCc1ccccc1NC(=O)Cc1ccc(NC(=O)N2CCCCc3ccccc32)cc1", "activity change, negative = inhibition": "-22.7% (inactive)"}, {"compound": "COc1ccccc1N1CCN(Cc2cc(OC)c3c(c2)OCO3)CC1", "activity change, negative = inhibition": "-11% (inactive)"}, {"compound": "Cc1ccc(OCCCC(=O)N2CCOCC2)c(C)c1", "activity change, negative = inhibition": "-3.15% (inactive)"}, {"compound": "Cc1nn(C(C)C(=O)NCCc2ccccc2)c(=O)c2c1sc1ccccc12", "note": "(stereo not drawn)", "activity change, negative = inhibition": "-8.46% (inactive)"}, {"compound": "Cc1cc(OCCCN2CCN(Cc3ccccc3)CC2)ccc1[N+](=O)[O-]", "Potency": "17.8 µM (active)"}, {"compound": "Cc1ccccc1NC(=O)Cn1c(=O)n(CC2CCC(C(=O)NCCc3ccccc3)CC2)c(=O)c2ccccc21", "note": "(stereo not drawn)", "activity change, negative = inhibition": "-1.6% (inactive)"}, {"compound": "CN1CCN(c2oc(-c3ccc(COc4ccc(Cl)cc4)o3)nc2C#N)CC1", "Potency": "25.1 µM (active)"}, {"compound": "CCCCc1nc2ccccc2c(=O)n1NC(=O)c1c(O)c2cccc3c2n(c1=O)CC3", "activity change, negative = inhibition": "23.1% (inactive)"}, {"compound": "Cc1ccc(S(=O)(=O)N(Cc2nc(-c3ccc(Cl)cc3)no2)C2CCCCC2)cc1", "activity change, negative = inhibition": "-2.47% (inactive)"}]}]}
